# Compound activity from PubChem.
# An excerpt weighted towards active compounds, which were near 32% of everything screened.
# CYP2C9 activ: activators of human CYP2C9. activation factor at 5 µM. AID 1024. recombinant CYP2C9, luciferin-H conversion, luminescence; hits give high values; factor 1 = untreated enzyme, 0 = blocked. P11712. 1.4% of 96,000 active;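 active = activation factor of 2 or more for CYP2C9 at a 5 µM dose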;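 note: 0 = sulfaphenazole-blocked wells and 1 = vehicle-only wells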
# Target sequence (P11712 whole entry, looked up): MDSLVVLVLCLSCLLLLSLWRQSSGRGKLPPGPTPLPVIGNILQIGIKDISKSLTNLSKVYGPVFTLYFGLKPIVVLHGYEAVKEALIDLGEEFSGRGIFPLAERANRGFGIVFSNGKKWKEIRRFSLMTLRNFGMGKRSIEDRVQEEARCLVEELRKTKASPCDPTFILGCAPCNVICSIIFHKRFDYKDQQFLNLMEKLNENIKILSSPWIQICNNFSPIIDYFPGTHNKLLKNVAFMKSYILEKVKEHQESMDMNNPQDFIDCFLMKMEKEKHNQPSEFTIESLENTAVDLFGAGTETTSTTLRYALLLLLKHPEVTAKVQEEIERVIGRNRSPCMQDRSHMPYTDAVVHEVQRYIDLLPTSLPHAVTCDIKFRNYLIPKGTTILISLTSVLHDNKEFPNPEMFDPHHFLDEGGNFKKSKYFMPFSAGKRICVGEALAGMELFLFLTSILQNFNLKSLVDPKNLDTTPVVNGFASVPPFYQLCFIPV
# CYP2C9 inh: inhibitors of human CYP2C9; inhibition, % at 5 µM; 20% of 96,000 active; CYP2C9 Supersomes, luciferin-H conversion, luminescence; P11712; AID 777;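 active = blocking of liver enzyme CYP2C9 beyond about 50% at 5 µM, limit read from the data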
# CYP2C19 activ: activators of human cytochrome P450 2C19; 96,000 tested, under 10 active; activation factor at 5 µM; recombinant CYP2C19, luciferin-H EGE luminescence; hits give high values; 0 = fully inhibited enzyme, 1 = untreated enzyme; AID 1025; P33261;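 active = activation factor of at least 2 at 5 µM in the primary screen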;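 note: 0 = wells with 2.5 mM tranylcypromine and 1 = vehicle-only wells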
# PostGolgi yeast: growth inhibition of a yeast mutant, post-Golgi transport screen. post-Golgi transport phenotypic cell assay. inhibition, % at 10 µM. 0.9% of 98,000 active. AID 739;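 note: yeast cells grown in 1536-well plates; yeast grown about 18 h at 30C before absorbance read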
# CYP2C19 inh: blocks human cytochrome P450 2C19 | P33261 | inhibition, % at 5 µM | 21% of 96,000 active | AID 778 | CYP2C19 Supersomes, luciferin-H EGE luminescence, 30 min;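 active = CYP2C19 inhibition above a set limit at 5 µM in the primary screen, cut at about 50% in these data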;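 note: plate controls were negative control wells for no effect and 2.5 mM tranylcypromine positive control for full effect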
# PostGolgi ctrl: yeast control strain growth, post-Golgi counter-screen. efflux-deficient yeast background strain, growth absorbance A615, 16 h. inhibition, % at 10 µM. 5% of 98,000 active. AID 738
# * marks the source's active call; other numbers are inactive results; x = not tested or not shown. Cut-off read from the data, not from the text of the source, unless noted: active = inhibition above about 30%; inactive = the rest.
SMILES,CYP2C9 activ,CYP2C9 inh,CYP2C19 activ,PostGolgi yeast,CYP2C19 inh,PostGolgi ctrl
Cc1oc(/C=N/NC(=O)CN(c2ccccc2Br)S(C)(=O)=O)cc1Br,x,x,x,3,x,-7
COC(=O)c1[nH]c2ccc(F)cc2c1NC(=O)Nc1ccc(OC)cc1,1,3,0.9,8,11,-3
CC(Sc1nc(-c2ccccc2)cc(C(F)(F)F)n1)C(=O)Nc1sc2c(c1C#N)CCC2 (configuration not stated),0.4,64*,0.9,8,14,8
CC/C(=N\NC(=O)CSCc1ccccc1Br)c1ccc2c(c1)OCCO2,1,-1,1.1,4,-11,4
CCCn1c(N)c(Sc2ccc(Cl)cc2)c(=O)n(CCC)c1=O,0.4,58*,0.1,0,90*,2
CN(C(=O)c1cc2sccc2n1C)C1CCCCC1,0.8,21,0.3,2,74*,5
CCCNC(=O)CC1Sc2ccccc2NC1=O (configuration not stated),2.4*,-136,0.7,-6,30,39*
CCc1nnc(NC(=O)CSc2nc3cccnc3n2C2CCCCC2)s1,0.9,8,1.1,13,-5,11
CC(C)CCN1C(=O)c2ccc(C(=O)NCc3ccco3)cc2C1=O,0.5,49,0.7,-1,29,11
O=C(N/N=C/c1ccc(-c2cccc(C(F)(F)F)c2)o1)c1cccc(F)c1,0.8,25,1,36*,-3,37*
O=C1CCc2cc(S(=O)(=O)N3CCN(c4cccc(C(F)(F)F)c4)CC3)ccc2N1,0.7,34,0.8,-2,18,0
CCn1c(=O)c(C2=NS(=O)(=O)c3ccccc3N2)c(O)c2ccccc21,0.4,61*,1.2,x,-19,x
CC1(C)Cc2[nH]c(=S)c(C#N)cc2CO1,0.9,12,1,-4,5,1
COC(=O)c1nnn(-c2nonc2N)c1-c1cccs1,1,-4,0.7,-6,31,2
Cc1cc(N(CN2CCCC2=O)C(=O)c2ccccc2)no1,0.9,8,1,-7,3,12
CCOCCOC(=O)c1cccc(NC(=O)OCC)c1,0.4,63*,0.3,1,71*,-3
Cc1ccc(S(=O)(=O)N2CCN(CC(=O)NC3CCCc4ccccc43)CC2)cc1C (configuration not stated),1.1,-12,0.3,2,70*,19
CCOc1cc(S(=O)(=O)n2cc(-c3ccc(F)cc3)c(N)n2)cc(OCC)c1OCC,0.3,75*,0.7,4,26,8
O=S(=O)(c1cccs1)N1CN(Cc2ccccc2)c2nc3ccccc3nc21,1,1,1.1,1,-12,12
OC(COc1ccc(C2C=CCC2)cc1)CN1CCCCC1 (configuration not stated),1.1,-12,1.2,-3,-24,5
O=C(c1coc2ccc(O)c(CN3CCOCC3)c12)C1CC1,0.9,12,0.7,1,28,16
Cc1ccsc1/C=C/c1ccc2cccc(O)c2n1,0.3,73*,0.4,3,57*,8
NC(=O)C1CCN(C(=O)C2CCN(S(=O)(=O)c3ccccc3)CC2)CC1,0.8,17,1.1,-12,-12,5
CC(C)(C)NC(=O)c1ccc2c(c1)N(CC(=O)N1CCN(c3ccccc3F)CC1)C(=O)C(C)(C)O2,0.7,33,0.9,-7,14,-5
COCCCNS(=O)(=O)c1ccc2c(c1)OCCO2,1.5,-51,0.2,-2,78*,6
SMILES,CYP2C9 activ,CYP2C9 inh,CYP2C19 activ,PostGolgi yeast,CYP2C19 inh,PostGolgi ctrl
COc1ccc(OC)c(S(=O)(=O)NCc2cccnc2)c1,1.3,-30,0.9,-7,13,-3
COc1ccc(Cl)cc1NC(=O)CN(C)C(C)C(=O)NCC1CCCCC1 (configuration not stated),2.6*,-160,0,1,99*,20
O=C(Nc1nnc(SCC(=O)N2CCCCC2)s1)c1cccs1,1,1,1.1,-7,-8,3
CC(=O)NCCc1ccc(S(=O)(=O)NCc2ccc3c(c2)OCO3)cc1,0.5,47,0.4,2,61*,2
O=C(CSc1ncnc2c1oc1ccccc12)Nc1nc2ccccc2s1,0.2,77*,0.8,-9,16,-2
O=C1NCCNC1(c1c[nH]c2ccccc12)C(F)(F)F (configuration not stated),1,3,1,3,5,1
CCOC(=O)c1[nH]c(C)c(C(=O)O)c1C,1.2,-17,1.1,-2,-10,-6
CN(C1=NC(=O)C(CC(=O)Nc2ccc(Br)cc2)S1)c1ccc(O)cc1 (configuration not stated),0.4,62*,0.9,-4,10,-8
Cc1ccc(S(=O)(=O)NCCOCCNS(=O)(=O)c2ccc(C)cc2)cc1,2*,-101,0.3,6,68*,-2
